An excerpt weighted towards active compounds, which were near 8.7% of everything screened.
JMJD2A Tudor inh – blocks the human JMJD2A Tudor domain; Potency, µM (highest dose often 114 µM), hits mostly inhibitors; AID 504339; AlphaScreen JMJD2A-Tudor / H3K4me3 peptide binding; O75164; 4.4% of 390,000 active; further: nearly all actives have a fitted effect of over 50% in size
G9a block – G9a (human) methyltransferase inhibition | Q96KQ7 | G9a H3K9 monomethylation, AlphaScreen, 2 h | Potency, µM (top dose mostly 102 µM), usual class: inhibitors | 8.8% of 350,000 active | AID 504332; further: nearly all actives have a fitted effect of over 75% in size
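Methyltransferase reactions run at room temperature for 2 h (20 nM enzyme, 500 nM biotin-H3K9 peptide, 20 uM SAM) after a 15 min compound preincubation; product detected by AlphaScreen beads and anti-H3K9me1 antibody.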
Sfp PPTase inh – Sfp phosphopantetheinyl transferase inhibition; Q9F4F7; Biochemical Sfp PPTase activity, qHTS; Potency, µM, hits mostly inhibitors; 3.5% of 310,000 active; AID 1490;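 further: the enzyme is Sfp with the accession as filed and its product quenches rhodamine fluorescence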
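Compounds were incubated with enzyme (final 15 nM) for 15 min at room temperature before substrate addition started the reaction. Fluorescence at 525 nm excitation, 598 nm emission was recorded immediately and after 30 minutes.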
BAZ2B block – BAZ2B (human) inhibition | Q9UIF8 | Potency, µM (doses to about 114 µM), most hits filed as inhibitors | 4.4% of 360,000 active | AlphaScreen BAZ2B-H3K14Ac peptide displacement; further: nearly all actives have a fitted effect of over 60% in size
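Complex of BAZ2B and biotin-H3K14Ac (50 nM apiece) forms over 30 min at RT, then faces library compounds up to 110 uM for another 30 min; AlphaScreen beads added, 20 min dark incubation, luminescence read.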
12-LOX inh – inhibitors of human 12S-lipoxygenase ALOX12 | Potency, µM (series often up to 108 µM), usual class: inhibitors | 1.1% of 580,000 active | P18054 | purified 12hLO, xylenol orange hydroperoxide absorbance
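Purified human 12hLO (150 nM final) in 25 mM Hepes, 0.01% Triton X-100, pH 7.0 was preincubated 15 min at room temperature with compound. Then 40 uM arachidonic acid was added, 30 min. Hydroperoxide was read by Fe-XO absorbance ratio 573/405 nm.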
HP1b binding inh – inhibitors of HP1-beta chromodomain binding to methylated histone tails; P83916; AlphaScreen HP1-beta / biotin-H3K9me3 peptide binding; Potency, µM (series often up to 114 µM), usual class: inhibitors; 0.56% of 390,000 active; AID 540317; further: nearly all actives have a fitted effect of over 70% in size
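HP1-beta protein (50 nM final) preincubated 30 min at room temperature with biotinylated H3(1-18)K9me3 peptide (50 nM) in PBS pH 7.4, 0.01% Tween-20, then compound added for 30 min. AlphaScreen streptavidin donor/nickel chelate acceptor beads (10 ug/mL final), 30 min dark, luminescence read.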
Hits are given with their value; n = inactive; u = inconclusive; x = no result given; ! = not confirmed by another sample; [ ] = remark or other dose. The call rests on the fitted dose curve; in most records, active means well fitted curve in the direction sought with a large enough effect; inconclusive means small, poorly fitted or top-dose-only effect, or another doubt; inactive means no such curve, though single readings can be large; an effect the other way counts as inactive or inconclusive.

SMILES | JMJD2A Tudor inh | G9a block | Sfp PPTase inh | BAZ2B block | 12-LOX inh | HP1b binding inh
COc1ccc(/C=C/C(=O)c2ccccn2)cc1 | n | 40µM | 28µM | u | u | n
CO[C@H]1[C@H](NC(=O)Cc2ccc(C)cc2)c2ccccc2C12CCNCC2 | x | x | x | x | n | x
CC1C/C(=N\Nc2ccc(S(N)(=O)=O)cc2[N+](=O)[O-])CC(C)(C)C1 (stereo unspecified) | u | 14µM | n | u | n | u
CCCC(c1nnnn1C1CCCC1)N1CCN(c2ccccc2F)CC1 (stereo unspecified) | n[11.4 µM] | 50µM | n | n | u | n
O=C(CCc1nnn2c1CN(Cc1ccc(Br)o1)CC2)N1CCCC1 | x | x | x | x | n | x
C#CCOCCOCCOCCNc1nc(N2CCN(C(=O)[C@H]([C@@H](C)CC)n3cc(CCC(=O)O)nn3)CC2)nc(N2CCN(C(=O)[C@H](CCCCN)n3cc(CCC(=O)O)nn3)CC2)n1 | n | x | x | x | u | n
COc1ccc2nc(N3CCCCC3)c(/C=C3\SC(=S)NC3=O)cc2c1 | 28µM | 11µM | n | 25µM | n | u
CC(C)C(=O)Nc1ccc(Cl)c(C(N)=O)c1 | x | x | x | x | n | x
Cc1c(C(=O)N2CCCC(C)C2)sc2ncnc(N3CCCCC3C)c12 (stereo unspecified) | n | n | 79µM | n | n | n
CCN1C(=O)C(Cc2c(OC)cc(OC)cc2OC)c2ccccc21 (stereo unspecified) | x | x | x | x | n | x
O=C1c2cccc3cccc(c23)C(=O)C1(O)O | 44.7µM | x | x | x | u | n
COc1cc(C(=O)NCC(=O)N/N=C/c2ccccn2)cc(OC)c1OC | u | n | 44.7µM | n | n | n
CCC(=O)Nc1ccccc1Oc1ccccc1 | 56.2µM | n | n | n | n | u
CCc1nc(-c2c3n(c(=O)n(CC(=O)NCc4ccc(C)cc4)c2=O)CCCC3)no1 | x | x | x | x | n | x
Cc1ccc(NC(=O)C2CCN(C(=O)[C@@H]3Cc4ccccc4CN3)CC2)c(C)c1 | n | 45µM | n | n | u | n
C=CCn1c(SCc2nc3sc(C(=O)O)c(C)c3c(=O)[nH]2)nnc1-c1ccc(C(C)(C)C)cc1 | 28.2µM | 14.1µM | 28.2µM | 50.1µM | n | n
COc1cc(C(=O)OCc2cccc(C#N)c2)cc(OC)c1C | x | x | x | x | n | x
O=C(Nc1ccc(Cl)cc1)N1CCC(N2CCCNC2=O)CC1 | x | x | x | x | n | x
O=C(/C=C/c1ccccn1)c1cc(Cl)cc(Cl)c1O | n[11.4 µM] | 50µM | n | n | u | n
O=c1cc(CO)oc(C(Nc2ccccn2)c2ccccc2F)c1O (stereo unspecified) | 22.4µM | x | x | x | u | u
COc1cccc2cc(-c3nc4ccccc4o3)c(=O)oc12 | n[11.4 µM] | n | n | n | n | n
C#CCOCCOCCOCCNc1nc(N2CCN(C(=O)[C@H]([C@@H](C)CC)n3cc(CCCCN)nn3)CC2)nc(N2CCN(C(=O)[C@H](CCCCN)n3cc(CC(C)O)nn3)CC2)n1 (stereo partly specified) | n | n[2.33 µM] | x | u | u | n
COc1ccc(N2CCN(C(CNS(=O)(=O)c3cccs3)c3cccnc3)CC2)cc1 (stereo unspecified) | u | 89µM | n | u | x | n
CCCCOc1ccc2c(-c3ccccc3)cc(=O)oc2c1C | x | x | x | x | n | x
O=S(=O)(c1ccccc1)N1CCC(N2CCCCCC2)CC1 | 3.98µM | u | n | u | 4.47µM | u
SMILES | JMJD2A Tudor inh | G9a block | Sfp PPTase inh | BAZ2B block | 12-LOX inh | HP1b binding inh
COCCNC(=S)Nc1ccc(N2CCOCC2)c(S(=O)(=O)Nc2ccc(Cl)cc2)c1 | x | x | x | x | 5µM | x
OC(C#CCN1CCCC1)(c1ccccc1)c1cccnc1 (stereo unspecified) | 28µM | 8.9µM | u | 79µM | u | n
CCOC(=O)c1c(-c2ccccc2)csc1NC(=O)c1ccc(S(=O)(=O)N2CC(C)OC(C)C2)cc1 (stereo unspecified) | n | n | n | n | n | n
CCOC(=O)CNC(=O)CSc1nnc(-c2ccccc2)c(-c2ccccc2)n1 | n | n | n | n | n | n
Cn1cc(Cl)cc1C(=O)N1CCC2(CCCN(C3CCCC3)C2=O)C1 (stereo unspecified) | x | x | x | x | n | x
CCOc1ccc(C2/C(=C(\O)c3c(C)[nH]c(C(=O)OC)c3C)C(=O)C(=O)N2CCN(C)C)cc1 (stereo unspecified) | 35.5µM | 44.7µM | n | n | n | n
COc1cc(CNC2CCCCCC2)cc(OC)c1OC | 10µM | 18µM | n | u | u | n
CN(Cc1ccc(F)cc1)C(=O)c1sccc1-c1ccccc1 | n | 40µM | n | u | n | n
Cc1cc(OCC(=O)N2CCCC2)ccc1Cl | n | n | n | n | n | n
CCCCn1nc(C(=O)NC(C)c2ccc3c(c2)OCCO3)c2ccccc2c1=O (stereo unspecified) | x | x | x | x | n | x
O=C1c2cccc(Sc3ccccc3)c2C(=O)c2c(Sc3ccccc3)cccc21 | 3.2µM | 1µM | n | 16µM | n | 7.9µM
O=c1cc(-c2ccccc2)oc2cc(O[C@@H]3O[C@H](CO)[C@@H](O)[C@H](O)[C@H]3O)c(O)c(O)c12 | x | x | 50µM | x | x | x
CCCCC(=O)NNC(=S)NC(=O)c1ccc(C)cc1 | n | 11.2µM | u | n | u | n
CC1CCCCC1NC(=O)CSc1ccsc1[N+](=O)[O-] (stereo unspecified) | n | n | n | n | n | n
O=C(NC1CCCCC1)C1CN(C(=O)c2ccc3c(c2)OCO3)CC12CCOCC2 (stereo unspecified) | x | x | x | x | n | x

Screening results: PubChem, National Center for Advancing Translational Sciences (NCATS)
